High-throughput results as filed in PubChem.
Sfp inh = blocks B. subtilis Sfp PPTase activity | Q9F4F7 | Biochemical Sfp PPTase activity, qHTS | Potency, µM, without a hit: largest response in the series, negative = inhibition, usual class: inhibitors | actives 3.5% (n = 310,000) | AID 1490;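 further: the enzyme is Sfp with the accession as filed and its product quenches rhodamine fluorescence; potency means the concentration at half of the fitted maximal effect; 0% = enzyme reaction without inhibitor and -100% = no enzyme wells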
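After 15 min at room temperature with compound, 15 nM Sfp received 5 uM rhodamine-CoA plus 12.5 uM BHQ-2-ybbR (50 mM Hepes pH 7.6, 10 mM MgCl2). Rate came from the fluorescence difference over 30 min, ex 525/em 598 nm.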
G9a block = inhibitors of human histone lysine methyltransferase G9a; Q96KQ7; G9a H3K9 monomethylation, AlphaScreen, 2 h; Potency, µM (highest dose often 102 µM), inactives show at the top dose activity, negative = inhibition, actives largely listed as inhibitors; actives 8.8% (n = 350,000); AID 504332; further: potency means the concentration at half of the fitted maximal effect; nearly all actives have a fitted effect of over 75% in size
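Step 1: enzyme (final 20 nM) with compound, 15 min RT. Step 2: substrate peptide 500 nM and SAM 20 uM, 2 h RT. Step 3: anti-H3K9me1 antibody and AlphaScreen beads, 10 min, then plate read.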
VDR inh = inhibitors of human vitamin D receptor; P11473; VDR-SRC2-3 peptide fluorescence polarization, 2 h; Potency, µM, for inactives: max response, negative = inhibition, actives largely listed as inhibitors; actives 0.93% (n = 400,000); AID 504847; further: potency means the concentration at half of the fitted maximal effect
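Compounds are added to VDR with labelled SRC2-3 coactivator peptide and held 2 h at room temperature. Inhibition of the VDR–peptide interaction is then read as a change in fluorescence polarization.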
MmCpn inh = inhibitors of Methanococcus maripaludis chaperonin TRiC (MmCpn); purified Mm-Cpn ATPase, ADP Transcreener TR-FRET; Potency, µM (series often up to 76.9 µM), without a hit: at the top dose activity, negative = inhibition, hits mostly inhibitors; actives 0.031% (n = 330,000); AID 504842; further: potency means the concentration at half of the fitted maximal effect; nearly all actives have a fitted effect of over 80% in size
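Quantitative HTS used 25 nM Mm-CPN and 10 uM ATP in magnesium/KCl Tris buffer, pH 7.4, with 1 mM DTT. Hydrolysis ran 30 min at 37°C; ADP was read by HTRF.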
PLK1 PBD inh = blocks phosphopeptide binding to human PLK1 polo-box domain | Plk1 PBD binding of FITC phosphopeptide, fluorescence polarization | P53350 | AID 720504 | actives 2.8% (n = 360,000) | Potency, µM, for the others: max response, negative = inhibition, most hits filed as inhibitors; further: potency means the concentration at half of the fitted maximal effect; series mostly up to about 57 µM; nearly all actives have a fitted effect of over 65% in size
Target sequence (P53350 whole entry, looked up, the tested form may be a part): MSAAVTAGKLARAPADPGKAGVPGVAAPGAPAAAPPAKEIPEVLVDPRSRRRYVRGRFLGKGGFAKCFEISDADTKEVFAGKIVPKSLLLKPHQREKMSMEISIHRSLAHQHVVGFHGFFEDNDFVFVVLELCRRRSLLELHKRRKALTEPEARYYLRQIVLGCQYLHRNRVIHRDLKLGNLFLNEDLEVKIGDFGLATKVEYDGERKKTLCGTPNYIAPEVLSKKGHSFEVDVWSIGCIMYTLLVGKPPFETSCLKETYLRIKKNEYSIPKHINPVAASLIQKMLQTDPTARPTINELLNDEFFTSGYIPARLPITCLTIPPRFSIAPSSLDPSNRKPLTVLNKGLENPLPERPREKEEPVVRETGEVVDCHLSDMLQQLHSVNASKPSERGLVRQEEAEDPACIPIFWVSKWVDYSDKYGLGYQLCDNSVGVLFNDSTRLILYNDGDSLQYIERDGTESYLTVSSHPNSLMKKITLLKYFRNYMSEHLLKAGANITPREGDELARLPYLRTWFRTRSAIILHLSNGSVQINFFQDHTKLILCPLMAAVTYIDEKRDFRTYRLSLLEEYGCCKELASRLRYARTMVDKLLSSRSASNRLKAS
CCT chaperon mod = changes cytosolic chaperonin activity; purified chaperonin ATPase assay, HTRF ADP detection, 30 min; activity change, % (test concentration not listed), hits read low; actives 0.3% (n = 360,000); in the data active means activity change below about -30%
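We incubate TRiC, 40 or 20 nM final, with library compounds at 76 uM and 10 uM ATP for 30 min at 37 °C. ADP formed is detected with Transcreener HTRF reagents after 30 min at room temperature.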
Active calls of the source: *; [ ] = another dose, or the depositor's remark. A selection: hits, their analogues and other compounds. The true share with any hit is near 10%. Unless noted, the call rests on the fitted dose curve; in most records, active means well fitted curve in the direction sought with a large enough effect; inconclusive means small, poorly fitted or top-dose-only effect, or another doubt; inactive means no such curve, though single readings can be large; an effect the other way counts as inactive or inconclusive. Unless noted, on the % scale 0 is the no-effect control and ±100 the full control effect.

`C/C(=N\Nc1ccc(C(=O)O)cc1)c1ccc(Br)cc1` gave Sfp inh -26.8%, VDR inh -17.9%, MmCpn inh 2.1%, PLK1 PBD inh -25.6% and CCT chaperon mod -1.5.
For CCc1ccccc1NC(=O)c1cc(S(=O)(=O)N2CCCC2)cn1C the results were G9a block inconclusive and VDR inh 3.7%.
`COc1ccc(CCNC(=O)C(=O)Nc2ccc(C)cc2)cc1OC` gave G9a block 2.6%[59 µM] and VDR inh 0.8%.
For O=C(O)c1cccc(-n2c(/C=C/c3ccc([N+](=O)[O-])cc3)nc3ccccc3c2=O)c1 the results were Sfp inh 8.3%, G9a block 70.8µM*, VDR inh -20.1%, MmCpn inh -1.0%, PLK1 PBD inh -6.1% and CCT chaperon mod -1.9.
Screening CCCCN1C(=O)NC2NC(=O)NC21 (configuration not stated) returned Sfp inh 20.3%, G9a block 25.1µM*, VDR inh -1.3%, MmCpn inh 0.0%, PLK1 PBD inh -4.3% and CCT chaperon mod 0.9.
For CCOc1cc(C2CC(=O)N3CN(C4CCCCC4)CSC3=C2C#N)ccc1O (configuration not stated) the results were Sfp inh 3.55µM*, G9a block 2.24µM*, VDR inh inconclusive, MmCpn inh -1.0%, PLK1 PBD inh 10.6µM* and CCT chaperon mod 0.6.
Screening COc1ccc(S(=O)(=O)CCC(=O)NCc2ccc(C)o2)cc1 returned Sfp inh 50.1µM*, VDR inh inconclusive, MmCpn inh -0.2%, PLK1 PBD inh inconclusive and CCT chaperon mod 0.7.
CC(C)N(C(=O)c1ccc(C(=O)Nc2ccc([N+](=O)[O-])cc2)cc1)C(C)C was read as Sfp inh 7.5%, G9a block 1.6%, VDR inh -2.7%, MmCpn inh -1.2%, PLK1 PBD inh -4.3% and CCT chaperon mod -31.9*.
CCN1CCCC1CNc1ncnc2c1[nH]c1ccc(Cl)cc12 (configuration not stated) was read as Sfp inh -17.0%, G9a block 50.1µM*, VDR inh -2.5%, MmCpn inh -0.5%, PLK1 PBD inh 0.9% and CCT chaperon mod -0.2.
`COc1cc(CC(=O)OCC(=O)N2CCN(C(=O)c3ccco3)CC2)cc(OC)c1OC` gave VDR inh -5.7%, MmCpn inh 0.5%, PLK1 PBD inh 1.1% and CCT chaperon mod -3.3.
For O=C(COc1ccc(S(=O)(=O)N2CCc3ccccc32)cc1Cl)NCc1ccccn1 the results were Sfp inh -25.3%, G9a block 14.1µM*, VDR inh 17.3%, MmCpn inh 0.2%, PLK1 PBD inh -9.0% and CCT chaperon mod -1.2.
For CC(=O)Oc1ccc2nonc2c1OC(C)=O the results were VDR inh 1.41µM*.
`O=[N+]([O-])c1ccc(Cl)c(/C=N/N2CCN(C3c4ccccc4-c4ccccc43)CC2)c1` gave Sfp inh -9.4%, G9a block 27.3%[0.501 µM], VDR inh 3.2%, MmCpn inh -0.2%, PLK1 PBD inh -6.1% and CCT chaperon mod -2.8.
For O=[N+]([O-])c1ccccc1/C=N/N1CCN(c2ccc(Cl)cc2)CC1 the results were Sfp inh 4.9%, G9a block 17.8µM*, VDR inh -9.3%, MmCpn inh -1.6%, PLK1 PBD inh -3.7% and CCT chaperon mod -4.3.
For Cc1ccc(N=C2NC(=O)S/C2=C\c2ccco2)cc1 the results were Sfp inh 35.5µM*, G9a block inconclusive, VDR inh 5.2%, MmCpn inh -1.9%, PLK1 PBD inh -20.3% and CCT chaperon mod -0.7.
`Cc1ccc(C)c(NS(=O)(=O)c2ccc3oc(=O)ccc3c2)c1` gave Sfp inh 13.0%, G9a block 27.9%, VDR inh -11.7%, MmCpn inh -2.1%, PLK1 PBD inh 4.6% and CCT chaperon mod 0.6.
For O=C(O)c1ccc(-c2ccc(/C=c3/sc4nc5ccccc5n4c3=O)o2)cc1Cl the results were Sfp inh 50.1µM*, G9a block 5.01µM*, VDR inh inconclusive, MmCpn inh 0.0%, PLK1 PBD inh -25.9% and CCT chaperon mod -1.6.
COc1cc(/C=C/[N+](=O)[O-])ccc1OC(=O)c1cc2ccccc2oc1=O was read as Sfp inh 3.55µM*, VDR inh inconclusive, MmCpn inh 3.1%, PLK1 PBD inh 13.4µM* and CCT chaperon mod 1.8.
Cc1cccc(C(=O)NCC(c2cccs2)N2CCOCC2)c1 (configuration not stated) was read as G9a block 7.94µM*, VDR inh -11.7%, MmCpn inh 1.3%, PLK1 PBD inh -6.3% and CCT chaperon mod 3.5.
`Cc1ccc(N(CC(=O)NC2CCCCC2)C(=O)Cn2nnc(-c3ccc(C)o3)n2)cc1` gave Sfp inh 18.7%, G9a block -34.3%, VDR inh 8.7%, MmCpn inh -0.9%, PLK1 PBD inh -9.9% and CCT chaperon mod 1.2.
For COc1ccc(S(=O)(=O)Nc2cc(S(=O)(=O)c3ccccc3)c(O)c(C)c2C)cc1 the results were G9a block -42.9%[59 µM] and VDR inh 2.6%.
Screening O=C(CN1CCN(Cc2ccccc2F)CC1)Nc1ccccc1Cl returned Sfp inh 2.3%, G9a block 13.8%, VDR inh -0.2%, MmCpn inh 2.0%, PLK1 PBD inh -2.9% and CCT chaperon mod -0.3.
Screening O=[N+]([O-])c1ccc(C(O)CN2CCN(c3ccccc3)CC2)cc1 (configuration not stated) returned Sfp inh 3.6%, G9a block 13.9%, VDR inh -2.7%, MmCpn inh 2.0%, PLK1 PBD inh -10.9% and CCT chaperon mod 1.3.
